PubChem BioAssay AID602292 (National Center for Advancing Translational Sciences (NCATS), 2012)
Among all 1,300 compounds or so, about 380 (29%) were called active. Roughly 37% stayed inconclusive and do not appear here. Some of the results follow. Unmarked numbers belong to inactive results. Calls come from the whole dose curve; as a rule, active = well fitted inhibition curve with a large enough effect; inconclusive = small, poorly fitted or top-dose-only effect; inactive = flat fitted curve, though single readings scatter.

biological target: Thyrotropin receptor (Homo sapiens) (UniProt P16473); assay: qHTS for antagonists of the Thyroid Stimulation Hormone Receptor: Hit Validation in Primary Screen; conditions: TSHR-expressing cells, cAMP antagonist mode; series mostly up to 58 µM; activity change, negative = inhibition: at the top concentration; note: nearly all actives have a fitted effect of over 80% in size;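 for activity change, negative = inhibition: cAMP by competitive HTRF where cellular cAMP lowers the 665 nm FRET signal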
Sequence (P16473 whole entry, looked up): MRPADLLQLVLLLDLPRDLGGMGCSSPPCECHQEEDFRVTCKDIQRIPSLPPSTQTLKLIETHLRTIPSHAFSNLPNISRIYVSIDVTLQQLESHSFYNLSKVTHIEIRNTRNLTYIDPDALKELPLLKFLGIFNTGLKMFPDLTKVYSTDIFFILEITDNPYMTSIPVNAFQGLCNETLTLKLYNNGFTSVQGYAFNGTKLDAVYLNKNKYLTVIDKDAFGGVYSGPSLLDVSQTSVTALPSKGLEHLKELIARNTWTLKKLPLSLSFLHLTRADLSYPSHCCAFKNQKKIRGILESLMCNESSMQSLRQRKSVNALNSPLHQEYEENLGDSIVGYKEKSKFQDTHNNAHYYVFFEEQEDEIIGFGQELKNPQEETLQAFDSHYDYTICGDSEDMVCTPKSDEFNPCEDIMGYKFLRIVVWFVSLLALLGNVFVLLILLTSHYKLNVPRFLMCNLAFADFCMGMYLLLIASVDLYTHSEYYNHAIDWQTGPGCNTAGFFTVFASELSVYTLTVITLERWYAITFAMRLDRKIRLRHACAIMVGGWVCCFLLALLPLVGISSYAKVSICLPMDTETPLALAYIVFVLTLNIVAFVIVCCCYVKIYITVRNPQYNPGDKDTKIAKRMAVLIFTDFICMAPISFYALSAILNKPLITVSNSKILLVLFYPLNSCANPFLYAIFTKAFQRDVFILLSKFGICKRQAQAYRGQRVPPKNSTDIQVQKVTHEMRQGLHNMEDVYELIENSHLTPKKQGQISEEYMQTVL
Procedure, shortened: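 TSHR-expressing cells were pretreated with compound, then stimulated with TSH at EC80 (4nM final) for 2 hours at 37 deg C. Cellular cAMP measured by competitive HTRF (anti-cAMP cryptate, cAMP-d2) after 30 min at room temperature.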
% is set by controls: 0 for no effect and ±100 for the full control effect; potency is the fitted concentration of half-maximal effect.

Row | SMILES | activity change, negative = inhibition [%] | Potency
1 | Cc1sc(N/N=C/c2cccnc2)nc1-c1ccccc1 | – | 23.9 µM (active)
2 | O=C(Nc1nc(-c2cccs2)c(-c2cccs2)s1)C1CCCC1 | – | 19 µM (active)
3 | O=C(COc1ccc(Cl)cc1)NCc1nnc(SCC(=O)NC2CCCCC2)o1 | -2.3 | –
4 | O=C(Nc1nnc(C2CC2)s1)c1ccc(Cl)c(S(=O)(=O)N2CCc3ccccc3C2)c1 | – | 3.79 µM (active)
5 | Cc1cccc(CC(=O)NCC(=O)NCc2cc(=O)n(C)c(=O)n2C)c1 | -8.84 | –
6 | CC(=O)N(C)c1ccc(N=NC2C(=O)N(C(N)=S)N=C2C)cc1 (stereo unspecified) | -11.7 | –
7 | COc1ccc(NC(=O)/C(Cl)=C(/Cl)S(=O)Cc2ccc(Cl)cc2)cn1 (stereo unspecified) | – | 30.1 µM (active)
8 | CCOC(=O)c1c(NC(=O)/C=C/C(=O)O)sc(C)c1-c1ccc(Cl)cc1 | – | 21.3 µM (active)
9 | COC(=O)c1sc(-c2ccc(Cl)cc2)cc1NC(=O)/C=C/C(=O)O | – | 30.1 µM (active)
10 | O=C(Nc1ccc2nc3n(c(=O)c2c1)CCCCC3)C(=O)N1CCN(c2ccccc2F)CC1 | -13.9 | –
11 | CN(Cc1ccccc1)S(=O)(=O)c1ccc(OCC(=O)NCc2ccccn2)cc1 | -6.28 | –
12 | Cc1c(C(=O)Nc2ccc3c(c2)OCCO3)sc2nc(-c3ccccc3)cn12 | – | 30.1 µM (active)
13 | CCOc1ccc(-n2c(SCC(=O)Nc3cc(C)on3)nc3c(c2=O)SCC3)cc1 | -4.47 | –
14 | Cn1cc(Cl)c(C(=O)N/N=C/c2ccc3c4c(cccc24)CC3)n1 | -4.26 | –
15 | COC(=O)[C@H]1[C@H]2C[C@@H]3c4[nH]c5cc(OC)ccc5c4CCN3C[C@H]2C[C@@H](OC(=O)/C=C/c2cc(OC)c(OC)c(OC)c2)[C@@H]1OC | -11.4 | –
16 | CCn1nc(C)c(CN2CCCC(CNS(=O)(=O)c3ccc(OC)cc3)C2)c1C (stereo unspecified) | -7.72 | –
17 | COc1ccc(NC(=O)CCNS(=O)(=O)c2ccc3c(c2)CC(C)N3C(C)=O)cc1 (stereo unspecified) | -2.68 | –
18 | CCOc1ccc(-n2c(SCC(=O)NC(C)CC)nc3n[nH]c(C)c3c2=N)cc1 (stereo unspecified) | -17.2 | –
19 | CCOc1ccc2nc(NC(=O)c3ccc(OCC4CCCO4)cc3)sc2c1 (stereo unspecified) | – | 30.1 µM (active)
20 | N#Cc1c(F)cccc1N1CCN(Cc2ccc3c(c2)OCO3)CC1 | -2.54 | –
21 | O=c1cc(-c2ccccc2)nc2c(-c3ccccc3)c(C(F)(F)F)[nH]n12 | – | 6.01 µM (active)

Row | SMILES | activity change, negative = inhibition [%] | Potency
22 | CC1CN(C(=O)CCn2c(=O)oc3ccccc32)CC(C)O1 (stereo unspecified) | -1.5 | –
23 | CCCN1C(=O)c2ccc(C(=O)Nc3cc(C)ccc3O)cc2C1=O | -0.893 | –
24 | N#Cc1nc(-c2ccccc2)oc1N1CCN(C(=O)c2ccco2)CC1 | -13.5 | –
25 | CNC(=S)n1cnc(N)n1 | -2.97 | –
26 | COc1ccc(/C=C/C(=O)c2ccc(NS(=O)(=O)c3ccc(C)cc3)cc2)cc1O | – | 23.9 µM (active)
27 | CCOC(=O)COc1ccccc1/C=C\[N+](=O)[O-] | – | 30.1 µM (active)
28 | CCOC(=O)c1c(NC(=O)/C=C/C(=O)O)sc(C)c1-c1ccc(C)c(C)c1 | – | 23.9 µM (active)
29 | CC(C)(C)c1ccc(C(=O)CC(Sc2ccc(Cl)cc2)C(=O)O)cc1 (stereo unspecified) | – | 37.9 µM (active)
30 | Nc1c(C(=O)NCc2ccc3c(c2)OCO3)nnn1CC(=O)Nc1ccc(Br)cc1 | -2.74 | –
31 | Cc1ccc(S(=O)(=O)/N=C2/NC(=O)/C(=C\c3cc(Br)cc(Br)c3O)S2)cc1 | – | 15.1 µM (active)
32 | C/C(=N\NC(=O)c1cccc(Cl)c1)C1C(=O)c2ccccc2C1=O | – | 12 µM (active)
33 | COC(=O)C1C(=O)NC(SC)=C(C#N)C1c1ccccc1 (stereo unspecified) | -3.77 | –
34 | Cc1ccc(S(=O)(=O)NCCNc2ccc([N+](=O)[O-])cc2)cc1 | -6.89 | –
35 | COC(=O)CN(c1ccc(C)cc1)S(=O)(=O)c1ccc2c(c1)n(C)c(=O)c(=O)n2C | -6.66 | –
36 | O=C(NNC(=O)c1n[nH]c(=O)c2ccccc12)c1ccc(Br)cc1 | -7.52 | –
37 | CC(C)C(c1nnnn1Cc1ccco1)N1CCN(c2nc3ccccc3s2)CC1 (stereo unspecified) | – | 30.1 µM (active)
38 | O=C(CSc1ncnc2ccccc12)c1ccc2c(c1)OCCO2 | – | 26.9 µM (active)
39 | O=C(c1cccc(Cl)c1)N1CCN(Cc2ccc3c(c2)OCO3)CC1 | -6.83 | –
40 | C=CCC1(CC=C)CCCN1C(=O)c1cc(COc2ccc(C)nc2)on1 | – | 15.1 µM (active)
41 | CCCNc1c(NS(=O)(=O)c2ccc(Br)cc2)c(=O)oc2ccccc12 | -1.84 | –
42 | CC(C)Nc1ncnc2c1nnn2Cc1ccccc1 | -6.31 | –

Row | SMILES | activity change, negative = inhibition [%] | Potency
43 | COc1ccc(NC(=O)CCC2CCCCC2)cc1S(=O)(=O)N1CCCCC1 | – | 37.9 µM (active)
44 | Cc1sc2ncnc(N3CCN(CCOc4ccc(Cl)cc4)CC3)c2c1C | – | 19 µM (active)
45 | CCCC(=O)OCCNc1cc(Sc2nc3ccccc3[nH]2)c2nonc2c1[N+](=O)[O-] | – | 23.9 µM (active)
46 | CCC(=O)OCCNc1cc(Sc2nc3ccccc3[nH]2)c2nonc2c1[N+](=O)[O-] | – | 23.9 µM (active)
47 | O=C(Nc1nnc(C(F)(F)F)s1)c1ccc(Br)s1 | – | 10.7 µM (active)
48 | COC(=O)CSc1nc(NCc2ccccc2)nc(N(C)C)n1 | -21.1 | –
49 | CCCn1nc([N+](=O)[O-])c(C(C#N)c2nc3ccccc3o2)c(Cl)c1=O (stereo unspecified) | – | 6.01 µM (active)
50 | C[C@@H](NC(=O)[C@@H]1Cc2ccccc2CN1)C(=O)NC1CCCCC1 | -1.93 | –
51 | COc1ccc(/C=N/NC(=O)c2ccoc2C)cc1COc1c(C)cccc1C | – | 12 µM (active)
52 | O=C(CC1C(=O)NCCN1Cc1cccc(F)c1F)NCCCC1CCCC1 (stereo unspecified) | -0.634 | –
53 | Cc1ccccc1C(=O)N1CCN(c2ccc(NC(=S)NC(=O)c3ccco3)cc2)CC1 | – | 21.3 µM (active)
54 | Cc1ccccc1NC(=O)C1(C)Cc2ccccc2C(=O)O1 (stereo unspecified) | -2.25 | –
55 | Cc1cccc(-c2noc(CN(C)C(=O)c3ccco3)n2)c1 | -14.8 | –
56 | O=C(Cn1ncc(Cl)c(Cl)c1=O)N1CCN(S(=O)(=O)c2ccc3ccccc3c2)CC1 | – | 9.53 µM (active)
57 | Nc1nc(SCC(=O)Nc2ccc([N+](=O)[O-])cc2)[nH]c(=O)c1NC(=O)c1ccc(Br)cc1 | -2.39 | –
58 | CCn1nc([N+](=O)[O-])c(C(C#N)c2nc3cc(C(F)(F)F)ccc3s2)c(Cl)c1=O (stereo unspecified) | – | 2.69 µM (active)
59 | N#C/C(=C\c1ccc(O)c([N+](=O)[O-])c1)c1nc2ccccc2s1 | – | 6.75 µM (active)
60 | CCOC(=O)C1(CCOc2ccccc2)CCN(Cc2cccc(OC)c2O)CC1 | 1.47 | –
61 | COc1cc2c(cc1OC)CN(C(=S)NC(=O)c1ccccc1)CC2 | 1.18 | –
